MRP1 act: H69AR viability gain despite doxorubicin, primary screen, MRP-1 activator project, H69AR cells, CellTiter-Glo; viability rescue; viability increase, % at 10 µM; 140,000 compounds, 0.61% hits; AID 799, 2007;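 active = viability gain under doxorubicin at or above a set limit, the compound median plus 3 SD, cut at about 4.7% in these data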;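 also: MRP-1 overexpressing cells given doxorubicin 25 µM after compound pretreatment; 18-22 h compound pretreatment then 72 h with doxorubicin before readout; 0% = doxorubicin-only wells and 100% = vehicle-treated cells without doxorubicin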
CYP2C9 inhib: blockers of cytochrome P450 2C9 activity – biochemical, luminescence, ADME assay, primary screen; P11712; CYP2C9 Supersomes, luciferin-H conversion; inhibition, % at 5 µM; 96,000 compounds, 20% hits; AID 777, 2007;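 active = blocking of liver enzyme CYP2C9 beyond about 50% at 5 µM, limit read from the data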
Target sequence (P11712 whole entry, looked up): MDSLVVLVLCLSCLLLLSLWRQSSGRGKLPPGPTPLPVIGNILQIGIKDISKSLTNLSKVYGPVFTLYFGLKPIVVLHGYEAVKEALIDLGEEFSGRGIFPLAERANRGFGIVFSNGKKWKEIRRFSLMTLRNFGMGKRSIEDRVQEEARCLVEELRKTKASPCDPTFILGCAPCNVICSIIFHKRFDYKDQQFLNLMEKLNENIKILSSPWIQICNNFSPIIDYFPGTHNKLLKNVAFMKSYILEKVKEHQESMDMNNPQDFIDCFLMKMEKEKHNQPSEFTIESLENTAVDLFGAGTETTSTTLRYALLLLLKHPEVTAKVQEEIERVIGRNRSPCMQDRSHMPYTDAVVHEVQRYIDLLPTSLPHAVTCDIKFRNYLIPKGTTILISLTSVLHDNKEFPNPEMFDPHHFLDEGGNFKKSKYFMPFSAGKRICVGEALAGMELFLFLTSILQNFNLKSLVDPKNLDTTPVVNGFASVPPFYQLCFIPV
CYP2C19 inhib: blockers of cytochrome P450 2C19 activity – biochemical, luminescence, ADME assay, primary screen; P33261; CYP2C19 Supersomes, luciferin-H EGE luminescence, 30 min; inhibition, % at 5 µM; 96,000 compounds, 21% hits; AID 778, 2007;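 active = CYP2C19 inhibition above a set limit at 5 µM in the primary screen, cut at about 50% in these data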;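 also: plate controls were negative control wells for no effect and 2.5 mM tranylcypromine positive control for full effect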
CYP2C19 activ: human CYP2C19 activators, primary screen, biochemical, luminescence | recombinant CYP2C19, luciferin-H EGE luminescence; hits give high values; 0 = fully inhibited enzyme, 1 = untreated enzyme | activation factor at 5 µM | 96,000 tested, under 10 active | AID 1025, 2008;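 active = activation factor of at least 2 at 5 µM in the primary screen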;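 also: 0 = wells with 2.5 mM tranylcypromine and 1 = vehicle-only wells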
MRP resist rev: reversal of MRP1-mediated doxorubicin resistance, primary screen, H69AR cells, doxorubicin co-treatment; H69AR cells + 2 uM doxorubicin, CellTiter-Glo, 72 h; differential viability (reversal), % at 10 µM; 85,000 compounds, 0.04% hits;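 active = viability drop by adding the cancer drug above about 55%, with treated viability meeting a 40% cutoff, limit read from the data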;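 also: viability without doxorubicin minus viability with 2 µM doxorubicin for each compound; larger differential means the compound sensitizes cells more to doxorubicin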
CYP2C9 act: human CYP2C9 activators, primary screen, biochemical, luminescence; Cytochrome P450 2C9 (Homo sapiens), P11712; recombinant CYP2C9, luciferin-H conversion; hits give high values; factor 1 = untreated enzyme, 0 = blocked; activation factor at 5 µM; 96,000 compounds, 1.4% hits; AID 1024, 2008;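 active = activation factor of 2 or more for CYP2C9 at a 5 µM dose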;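 also: 0 = sulfaphenazole-blocked wells and 1 = vehicle-only wells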
* marks the source's active call; other numbers are inactive results; · = no result shown. In the library only some 21% were active in any assay of this set; here they are far more common.

SMILES	MRP1 act	CYP2C9 inhib	CYP2C19 inhib	CYP2C19 activ	MRP resist rev	CYP2C9 act
CCOC(=O)C1CCCCN1Cc1ccc(C(F)(F)F)cc1 (stereo unspecified)	0	62*	97*	0	-9	0.4
Cc1nnc2n(CCc3ccccc3)c(=O)c3c4c(sc3n12)CCCC4	·	·	·	·	-6	·
COC(=O)NNC(=O)COc1ccc2ccccc2c1Br	-2	·	·	·	·	·
Fc1ccccc1/C=N/NC(=S)Nc1ccc(Cl)cc1Cl	-4	·	·	·	·	·
CNC(=S)Nc1ccc(C23CC4CC(CC(C4)C2)C3)cc1	5.2*	·	·	·	·	·
O=C(CCn1cnc2ccccc2c1=O)Nc1ccc2c(c1)OCCO2	-4	53*	53*	0.5	-12	0.5
Cc1ccc(N)c(C(O)(C(F)(F)F)C(F)(F)F)c1	0	58*	82*	0.2	-8	0.4
CC(C)(C)n1nnnc1C(c1ccccc1)N1CCc2ccccc2C1 (stereo unspecified)	-1	36	54*	0.5	-2	0.6
O=C(Nc1nc(-c2cccs2)cs1)c1cccc(S(=O)(=O)N2CCCCC2)c1	-2	84*	51*	0.5	9	0.2
CC(C(=O)NCCCN1CCOCC1)n1cccc1C(=O)c1ccccc1 (stereo unspecified)	-1	·	·	·	-3	·
CCC(Oc1ccccc1)C(=O)NCc1ccc(S(N)(=O)=O)cc1 (stereo unspecified)	1	·	·	·	·	·
O=C(Cn1cc(SCc2ccccc2Cl)c2ccccc21)N1CCOCC1	-3	·	·	·	·	·
CCC1(C)CC(CCNS(=O)(=O)c2ccc(C)cc2)(c2ccc(C)cc2)CCO1 (stereo unspecified)	-6	53*	69*	0.3	·	0.5
CC(=O)N1CCC(N(CCN2CCOCC2)C(=S)Nc2cccc(C)c2)CC1	-3	·	·	·	·	·
Cc1cc(C)c(S(=O)(=O)N2CCC(C(=O)NCc3ccco3)CC2)c(C)c1	-2	-179	21	0.8	-1	2.8*
CC1=NN(C(=O)c2csc(C(C)C)c2)C(O)(C(F)(F)F)C1 (stereo unspecified)	2	·	·	·	·	·
CC1(C)CC(C#N)(N2CCOCC2)CCO1 (stereo unspecified)	-2	-12	10	0.9	5	1.1
COC(=O)C1=C(N)N(c2ccccc2F)C2=C(C(=O)CC(C)(C)C2)C1c1ccc(OC)c(OC)c1 (stereo unspecified)	0	·	·	·	·	·
CN(C)c1ccc(/C=C/c2cc[n+]([O-])cc2)cc1	-1	54*	92*	0.1	6	0.5
Cc1ccc(NC(=O)CSc2nnc(-c3ccncc3)n2N)cc1C	-1	53*	29	0.7	12	0.5
CCC(C)C(NC(=O)c1ccc(Cl)cc1Cl)C(=O)O (stereo unspecified)	0	·	·	·	·	·
COc1ccc(-n2nnnc2SCC(=O)Nc2nnc(C)s2)cc1	-1	54*	16	0.8	·	0.5
O=C(COc1cc(Cl)c(Cl)cc1Cl)Nn1cnnc1	-4	82*	96*	0	13	0.2
O=C(NC1CCCCC1)C(c1ccc(O)cc1)N(CC1CCCO1)C(=O)C1COc2ccccc2O1 (stereo unspecified)	-1	69*	70*	0.3	-14	0.3
COc1ccc(NC(C#N)c2ccccc2OCc2ccccc2)cc1 (stereo unspecified)	-4	·	·	·	·	·
SMILES	MRP1 act	CYP2C9 inhib	CYP2C19 inhib	CYP2C19 activ	MRP resist rev	CYP2C9 act
COC(=O)COC(=O)c1ccc(Oc2nc(OC)nc(N(C)C)n2)cc1	0	-20	21	0.8	-9	1.2
O=C1Nc2ccccc2C12OC1CCCCC1O2 (stereo unspecified)	-2	-23	-14	1.1	-27	1.2
O=C(O)c1cc2c(ccc3ccccc32)o1	-4	-9	-20	1.2	·	1.1
CCOC(=O)C1CCN(c2nc3cc(OC)ccc3cc2C#N)CC1	1	96*	96*	0	12	0
Cc1ccc2c(COC(=O)c3n[nH]c4ccccc34)cc(=O)oc2c1	0	57*	12	0.9	14	0.4
COc1ccc(/C=c2/sc3nc(-c4ccccc4)c(-c4ccccc4)n3c2=O)cc1	0	·	·	·	·	·
Clc1ccccc1-c1nnc2sc(-c3ccc(Br)o3)nn12	1	47	80*	0.2	-20	0.5
CCN(CC)CC(O)COc1ccccc1C(=O)CCc1ccccc1 (stereo unspecified)	·	28	60*	0.4	-12	0.7
O=C(NCc1ccco1)c1cc(C(=O)C2CCCCC2)c[nH]1	0	4	-3	1	·	1
Cc1cc(NC(NC(=O)c2ccco2)(C(F)(F)F)C(F)(F)F)no1	-1	11	11	0.9	36	0.9
CC1CCCCC1NC(=O)CN1C(=O)CSc2cc(S(=O)(=O)N3CCCCCC3)ccc21 (stereo unspecified)	-3	·	·	·	-9	·
Cc1n[nH]c(C)c1S(=O)(=O)Nc1ccc2c(c1)OCCO2	-2	·	·	·	11	·
CCOC(=O)N1CCN(C(=O)c2cccc(OC)c2O)CC1	0	4	57*	0.4	·	1
CCOC(=O)C1=C(N)Oc2c(oc(CO)cc2=O)C1c1c(F)cccc1Cl (stereo unspecified)	-1	59*	71*	0.3	-12	0.4
COc1ccc(C2=C(O)C(C)N(c3ccccc3)C2=N)cc1OC (stereo unspecified)	-1	-26	-12	1.1	2	1.3
CN(C)c1cccc(C(=O)OCC(=O)NCC2CCCO2)c1 (stereo unspecified)	0	-161	67*	0.3	15	2.6*
CCCCn1c(=O)[nH]c(=O)c2c1nc(-c1ccc(C#N)cc1)n2C1CCCC1	-3	62*	25	0.7	37	0.4
Cc1cc(C)nc(-n2nc(C)c(Br)c2Nc2ccc(Br)cc2)n1	-4	11	70*	0.3	8	0.9
COc1ccc(NC(=O)c2ccccc2NC(=O)CSc2ccc(Cl)cc2)cc1	-3	62*	62*	0.4	·	0.4
S=C(NCCC1=CCCCC1)Nc1ccc(Cl)cc1	-2	·	·	·	·	·
CCC(C)NS(=O)(=O)c1ccc(OCC(=O)Nc2ccc3c(c2)OCO3)cc1 (stereo unspecified)	0	31	17	0.8	7	0.7
COc1ccc(OC)c(NS(=O)(=O)c2ccc(SC)cc2)c1	-5	·	·	·	-25	·

Compound activity from PubChem BioAssay.
